Test results: PubChem BioAssay (EPA / NIEHS)
Inconclusive results are not listed. The source made the active and inactive calls. Rule for the calls: active = hit-call score of the fitted dose curve at least 0.9, where 1 is the maximum; inconclusive = response in the unintended direction; inactive = score below 0.9.

target: Retinoic acid receptor RXR-alpha (Homo sapiens) (UniProt P19793); assay: ATG_RXRa_TRANS: Attagene TRANS-FACTORIAL HepG2 Assay for human Retinoid X Receptor alpha (RXRa) (AID 2283012)
Description: ATG_TRANS is a cell-based, multiplexed-readout assay that uses HepG2, a human liver cell line, with measurements taken at 24 hours after chemical dosing in a 24-well plate.ATG_RXRa_TRANS is one of 30 assay component(s) measured or calculated from the ATG_TRANS assay. It is designed to make measurements of mRNA induction, a form of inducible reporter, as detected with fluorescence intensity signals by Reverse transcription polymerase chain reaction (RT-PCR) and Capillary electrophoresis technology.Data from the assay component ATG_RXRa_TRANS was analyzed into 1 assay endpoint. This assay endpoint, ATG_RXRa_TRANS, was analyzed in the positive analysis fitting direction relative to DMSO as the negative control and baseline of activity. Using a type of inducible reporter, measures of mRNA for gain-of-signal activity can be used to understand the reporter gene at the transcription factor-level as they relate to the gene RXRA. Furthermore, this assay endpoint can be referred to as a primary readout, because this assay has produced multiple assay endpoints where this one serves a reporter gene function. To generalize the intended target to other relatable targets, this assay endpoint is annotated to the nuclear receptor intended target family, where the subfamily is non-steroidal.
Human liver HepG2 cells are transiently transfected with multiple reporter transcription units (MRTUs) in 6-well plates using FuGene 6 reagent (Roche; 3 ml FuGene/1 mg DNA). The MRTU constructs are regulated by a cis-regulating element (promoter). […] A major difference between the CIS and TRANS system is that in CIS activities of endogenous TFs are measured, whereas the TRANS assay evaluates changes in activities of exogenous, chimeric NR-Gal4 proteins. […] At the end of 24 hour incubation, total RNA was isolated using TriZol reagent (Invitrogen). The isolated RNA is then reverse-transcribed using oligo(dT) primer and Mo-MLV reverse transcriptase (Invitrogen) with DNAse I (Ambion) treatment for 30 min. The one-tenth of the produced cDNA was amplified by PCR using Taq DNA polymerase (Invitrogen) and two reporter sequence-specific primers. The PCR products were fluorescently labeled by primer extension with 6-arboxyfluorescein (6-FAM) 5'-labeled reporter sequence-specific primer (2 min at 95 C, 20 s at 68 C and 10 min at 72 C) and these products were digested with 5U of HpaI (New England Biolabs) for 2h at 37 C. The fragments were purified using Qiaquick PCR columns (Qiagen), analyzed on an ABI 3130xL genetic analyzer (Applied Biosystems) with peak positions identified by using a set of X-rhodamine (ROX)-labeled MapMarker1000 molecular weight standards (BioVentures). The raw capillary electrophoresis data was processed using Attagraph software (Attagene).

Sequence of Retinoic acid receptor RXR-alpha (Homo sapiens) (P19793 whole entry, looked up): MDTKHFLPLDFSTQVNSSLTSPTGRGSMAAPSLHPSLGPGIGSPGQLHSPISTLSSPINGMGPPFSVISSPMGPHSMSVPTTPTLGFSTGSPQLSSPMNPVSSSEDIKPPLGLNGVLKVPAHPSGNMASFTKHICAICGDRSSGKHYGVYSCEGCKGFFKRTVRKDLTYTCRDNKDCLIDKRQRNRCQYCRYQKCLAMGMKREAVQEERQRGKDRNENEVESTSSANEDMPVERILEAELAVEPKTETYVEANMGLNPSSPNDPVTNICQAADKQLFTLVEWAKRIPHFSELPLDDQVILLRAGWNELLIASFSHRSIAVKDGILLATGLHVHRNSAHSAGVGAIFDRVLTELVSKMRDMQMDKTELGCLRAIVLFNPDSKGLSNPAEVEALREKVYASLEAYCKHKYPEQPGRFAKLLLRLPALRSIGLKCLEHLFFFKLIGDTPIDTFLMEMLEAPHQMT

Compound | outcome | AC50
CCCCCOC(=O)COc1cc(N2C(=O)C3=C(CCCC3)C2=O)c(F)cc1Cl | inactive | 
CC(C)(c1ccc(O)cc1)c1ccc(O)cc1 | inactive | 
C[C@]12C[C@H](O)[C@H]3[C@@H](CCC4=CC(=O)CC[C@@]43C)[C@@H]1CC[C@@H]2C(=O)CO | inactive | 
CC(C)CCCCCCc1ccc(O)cc1 |  | 12.3 µM (active) [middle of 4 runs]
c1ccc2[nH]c(-c3cscn3)nc2c1 | inactive | 
CCCCOC(=O)C(C)Oc1ccc(Oc2ccc(C(F)(F)F)cn2)cc1 (stereo not given) | inactive | 
N[C@@H](Cc1cc(I)c(Oc2ccc(O)c(I)c2)c(I)c1)C(=O)O | inactive | 
N#CSCSc1nc2ccccc2s1 | inactive | 
CCN(Cc1c(F)cccc1Cl)c1c([N+](=O)[O-])cc(C(F)(F)F)cc1[N+](=O)[O-] | inactive | 
Cc1nn(C)c(Oc2ccccc2)c1C=NOCc1ccc(C(=O)OC(C)(C)C)cc1 | inactive | 
C#C[C@]1(O)CC[C@H]2[C@@H]3CCC4=CC(=O)CC[C@@H]4[C@H]3CC[C@@]21CC | inactive | 
COc1c(Cl)ccc(Cl)c1C(=O)O | inactive | 
CCCCC(CC)COC(=O)c1ccccc1C(=O)O (stereo not given) | inactive | 
O=C(c1ccccc1)C1CCCCC1 | inactive | 
COc1nc(C)nc(NC(=O)NS(=O)(=O)c2ccccc2OCCCl)n1 | inactive | 
CC1(C)C(C=C(Cl)Cl)C1C(=O)OCc1cccc(Oc2ccccc2)c1 (stereo not given) | inactive | 
CCCN(CCC)C(=O)SCC | inactive | 
CCN(CC)C(=O)c1cccc(C)c1 | inactive | 
CCOC(=O)NCCOc1ccc(Oc2ccccc2)cc1 | inactive | 
COC(=O)c1cccc(C)c1S(=O)(=O)NC(=O)Nc1nc(OCC(F)(F)F)nc(N(C)C)n1 | inactive | 

Compound | outcome | AC50
O=C(O)c1ccccc1 | inactive | 
c1ccc(Nc2ccccc2)cc1 | inactive | 
COC(=O)CSc1cc(N=c2sc(=O)n3n2CCCC3)c(F)cc1Cl | inactive | 
OB(O)O | inactive | 
S=C(S)NCCNC(=S)S.[Mn+2].[S-]C([S-])=NCCN=C([S-])[S-].[Zn+2] | inactive | 
CC(=O)[C@H]1CC[C@H]2[C@@H]3CCC4=CC(=O)CC[C@]4(C)[C@H]3CC[C@]12C | inactive | 
CCCCC(CC)CN1C(=O)C2C3C=CC(C3)C2C1=O (stereo not given) | inactive | 
CCNc1nc(N)nc(Cl)n1 | inactive | 
COCCO | inactive | 
O=C(O)C1(C(=O)Nc2ccc(Cl)cc2Cl)CC1 | inactive | 
CCC(O)=C1C(=O)CC(C(=O)O)CC1=O (stereo not given) | inactive | 
CCOC(=O)c1ccc(O)cc1 | inactive | 
S=C([S-])NCCNC(=S)[S-].[Mn+2] | inactive | 
CCSC(=O)N(CC(C)C)CC(C)C | inactive | 
CN(C)C(=O)Nc1ccc(Cl)c(Cl)c1 | inactive | 
CCCOC(=O)c1ccc(C(=O)OCCC)nc1 | inactive | 
CCCCOC(=O)[C@@H](C)Oc1ccc(Oc2ccc(C(F)(F)F)cn2)cc1 | inactive | 
CCOC(=O)C(C)Oc1ccc(Oc2cnc3cc(Cl)ccc3n2)cc1 (stereo not given) | inactive | 
CCCCOCCOCCOCc1cc2c(cc1CCC)OCO2 | inactive | 
CCOC(=O)C(C)Oc1ccc(Oc2nc3ccc(Cl)cc3o2)cc1 (stereo not given) | inactive | 
